Measurements published in the supplement of paper PMC13380429.

Legend:
[1] = tested on: Vero E6 infected with SARS-CoV-2; test: morphology score (similarity to uninfected cells); higher = more like uninfected cells; conditions: 24 h
[2] = tested on: Vero E6 infected with SARS-CoV-2; test: SARS-CoV-2 infection rate relative to infected DMSO; higher = more infection, active = 60 or less; conditions: 24 h

SMILES	morphology score [1]	SARS-CoV-2 infection rate [2]
COCCOc1ccc2c(c1)ncn2-c1ccc2cccc(N3CCC(N)CC3)c2n1 (0.833333 µM)	-0.0191	106% (inactive)
C[C@H](Nc1cc(NS(=O)(=O)N2CCC2)nc(SCc2cccc(F)c2F)n1)[C@@H](O)CO (10 µM)	0.112	99% (inactive)
Nc1ccc(/N=N/c2ccccc2)c(N)n1 [phenazopyridine] (10 µM)	0.34	87.5% (inactive)
Cc1cccc(C)c1NC(=O)CN1CCN(CCCC(c2ccc(F)cc2)c2ccc(F)cc2)CC1 [lidoflazine] (10 µM)	0.34	76.5% (inactive)
O=[N+]([O-])O[C@H]1CO[C@H]2[C@@H]1OC[C@H]2O[N+](=O)[O-] [isosorbide-dinitrate] (10 µM)	0.0765	112% (inactive)
NC(=O)N1c2ccccc2CC(O)c2ccccc21 (stereo unspecified) [licarbazepine] (10 µM)	0.188	97% (inactive)
CC(=O)OCC(=O)[C@H]1CC[C@H]2[C@@H]3CCC4=CC(=O)CC[C@]4(C)[C@H]3CC[C@]12C [deoxycorticosterone-acetate] (10 µM)	-0.0375	102% (inactive)
C=C(C)CN1CC[C@]23c4c5ccc(O)c4O[C@H]2c2[nH]c4ccccc4c2C[C@@]3(O)C1C5 (10 µM)	0.0617	108% (inactive)
O=C1CN(/N=C/c2ccc(-c3ccc([N+](=O)[O-])cc3)o2)C(=O)N1 [dantrolene] (10 µM)	0.0672	110% (inactive)
CCOC(=O)c1ccc(N)cc1 [benzocaine] (10 µM)	-0.0142	112% (inactive)
CC1CCN(C(c2ccc(F)cc2)c2ccc(C(C)C(=O)O)cc2-c2ccc(C(F)(F)F)cc2)CC1 (stereo unspecified) (10 µM)	0.0608	106% (inactive)
C[C@@H](N)c1ccc(C(=O)Nc2ccnc3[nH]ccc23)cc1 (10 µM)	-0.104	112% (inactive)
CCN(CC)CCCC(C)Nc1nc(C)cc(Nc2ccc3nc(C)cc(N)c3c2)n1 (stereo unspecified) (10 µM)	-0.115	110% (inactive)
Oc1cc2c(cc1O)[C@@H]1c3ccc(O)c(O)c3OC[C@]1(O)C2 [hematoxylin] (10 µM)	-0.0601	114% (inactive)
CNc1cc2[nH]c(=O)n(-c3ccc(NC(=O)NS(=O)(=O)c4ccc(Cl)s4)cc3)c(=O)c2cc1F [elinogrel] (10 µM)	0.235	87.5% (inactive)
N#CC[C@@H](C1CCCC1)n1cc(-c2ncnc3[nH]ccc23)cn1 [ruxolitinib-(S)] (10 µM)	0.62	105% (inactive)
CN[C@H]1C(=O)N[C@@H]2Cc3ccc(cc3)Oc3cc4cc(c3O[C@@H]3O[C@H](C(=O)O)[C@@H](O)[C@H](O)[C@H]3NC(=O)CCCCCCCCC(C)C)Oc3ccc(cc3Cl)[C@@H](O)[C@@H]3NC(=O)[C@H](NC(=O)[C@@H]4NC(=O)[C@@H](NC2=O)c2cc(cc(O)c2Cl)Oc2cc1ccc2O)c1ccc(O)c(c1)-c1c(O[C@H]2O[C@H](CO)[C@@H](O)[C@H](O)[C@@H]2O)cc(O)cc1[C@@H](C(=O)NCCCN(C)C)NC3=O [dalbavancin] (10 µM)	-0.218	113% (inactive)
O=C(O)CNC(=O)c1ccccc1I [2-iodohippuric-acid] (10 µM)	-0.111	110% (inactive)
CCOC(=O)N1c2ccc(C(F)(F)F)cc2[C@@H](N(Cc2cc(C(F)(F)F)cc(C(F)(F)F)c2)C(=O)OC)C[C@H]1CC (10 µM)	0.259	93% (inactive)
Cc1onc(-c2ccccc2)c1-c1ccc(S(N)(=O)=O)cc1 [valdecoxib] (10 µM)	-0.0646	98.5% (inactive)
CNc1cc(OC)c(C(=O)NC2CCN(Cc3ccccc3)C2C)cc1Cl (stereo unspecified) [nemonapride] (10 µM)	0.642	36.5% (active)
O=C1NCCc2[nH]c(-c3ccncc3)cc21 (0.833333 µM)	0.0617	106% (inactive)
Cc1nc2sccn2c(=O)c1CCN1CCC(=C(c2ccccc2)c2ccc(F)cc2)CC1 (10 µM)	0.149	81.5% (inactive)
NC(=O)c1ccc[n+]([C@@H]2O[C@H](COP(=O)([O-])OP(=O)(O)OC[C@H]3O[C@@H](n4cnc5c(N)ncnc54)[C@H](O)[C@@H]3O)[C@@H](O)[C@H]2O)c1 [nadide] (10 µM)	-0.0496	94% (inactive)
O=C(CCc1ccncc1)NNC(=O)N1Cc2ccccc2Oc2ccc(Cl)cc21 (10 µM)	-0.103	108% (inactive)
CC1CC(OC(=O)C(O)c2ccccc2)CC(C)(C)N1C (stereo unspecified) [eucatropine] (10 µM)	-0.104	115% (inactive)
CCN(C(C)=O)c1cccc(-c2ccnc3c(C#N)cnn23)c1 (10 µM)	0.0588	98.5% (inactive)
O=C(O)c1ccccc1-c1ccc(C(F)(F)F)cc1 [xenalipin] (10 µM)	0.0335	102% (inactive)
